This is a sample that favours compounds with a hit; in the whole collection about 2.5% have one here.
Cruzain noTriton – qHTS Assay for Promiscuous and Specific Inhibitors of Cruzain (without detergent). Cruzipain (Trypanosoma cruzi), P25779. AID 1476, 2009. 2.3% of 200,000 active. purified cruzain, Z-FR-AMC fluorescence, no detergent. Potency, µM, hits mostly inhibitors; also: nearly all actives have a fitted effect of over 40% in size
Target sequence (P25779 123-467 limits assumed): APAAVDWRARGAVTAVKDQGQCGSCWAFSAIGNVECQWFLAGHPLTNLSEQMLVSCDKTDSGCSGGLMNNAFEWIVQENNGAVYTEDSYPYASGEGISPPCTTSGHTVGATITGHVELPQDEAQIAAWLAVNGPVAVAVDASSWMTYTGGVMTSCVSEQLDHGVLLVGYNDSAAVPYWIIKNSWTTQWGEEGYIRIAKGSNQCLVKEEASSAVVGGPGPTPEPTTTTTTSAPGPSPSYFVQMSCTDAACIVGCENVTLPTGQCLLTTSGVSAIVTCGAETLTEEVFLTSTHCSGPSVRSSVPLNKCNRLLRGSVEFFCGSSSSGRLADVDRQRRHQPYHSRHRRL
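Purified cruzain at 1.5 nM, pre-incubated 15 min with compound at room temperature in 100 mM sodium acetate pH 5.5, 5 mM DTT, 0.00005% Triton X-100. Reaction started with 2 uM Z-FR-AMC; AMC fluorescence increase over 60 s gives rate.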
Cruzain Triton – qHTS Assay for Promiscuous and Specific Inhibitors of Cruzain (with detergent). AID 1478, 2009. 0.43% of 200,000 active. Cruzipain (Trypanosoma cruzi), P25779. Potency, µM, actives largely listed as inhibitors. purified cruzain, Z-FR-AMC fluorescence, 0.01% Triton; also: nearly all actives have a fitted effect of over 40% in size
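15 min RT preincubation of 1.5 nM cruzain with compound, then 2 uM Z-FR-AMC added; kinetic AMC fluorescence, 60 s delta. Triton X-100 0.01%, pH 5.5.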
Large screens that a line does not name were inactive. Calls follow the shape of the dose curve; as a rule, active = well fitted curve in the direction sought with a large enough effect; inconclusive = small, poorly fitted or top-dose-only effect, or another doubt; inactive = no such curve, though single readings can be large; an effect the other way counts as inactive or inconclusive.

O=S(=O)(O)c1ccc2c(N=Nc3c(O)ccc4ccccc34)cccc2c1	none
O=C(O)[C@@H](Br)[C@H](Br)C(=O)O	none
COc1ccc(-c2csc(N3C(=N)SCC3=O)n2)cc1	Cruzain noTriton inconclusive
Cc1cccc(N2CCN(C(=O)c3ccc(Cl)c(S(=O)(=O)N4CCc5ccccc5C4)c3)CC2)c1C	Cruzain noTriton 10µM
CCCc1ccc(-c2cc(C(=O)Nc3ccc([N+](=O)[O-])cn3)c3ccccc3n2)cc1	Cruzain noTriton 25.1µM
COc1ccc(C2C(C(=O)N3CCCCC3)CC(=O)N2c2ccc(OC)cc2)cc1 (centres undefined)	none
CC(C)c1ccc(C2c3c(-c4ccccc4O)n[nH]c3C(=O)N2CCc2ccccc2)cc1 (centres undefined)	Cruzain noTriton 20µM
COc1ccc(C(=O)NCCc2nc3ccccc3[nH]2)cc1	Cruzain Triton 13µM
Cc1cc(C)cc(NC(=O)N2CCN(C(=O)c3nsc4ccccc34)CC2)c1	none
CCc1nnc(NC(=O)c2ccc(S(=O)(=O)N3CCc4ccccc4C3)cc2)s1	Cruzain noTriton inconclusive
COc1ccc(C(=O)/C=C/c2ccc(N3CCCCC3)c([N+](=O)[O-])c2)cc1	none
COc1ccc(-c2noc(CSc3nnc(-c4ccc(Cl)cc4)n3C)n2)cc1OC	none
Cc1nnc(OC(C)C)c2nn(-c3ccccc3F)c(C)c12	none
Cc1c(O)c(CN2CCCC2)cc2c3c(c(=O)oc12)CCC3	Cruzain noTriton inconclusive
Cc1nc(N)nc2ccccc12	none
O=C(Nc1ccc2nc(-c3ccccc3)[nH]c2c1)c1ccco1	none
CCCCCOC(=O)c1ccccc1C(=O)OCCCCC	none
Cc1ccc(NC(=O)Cn2nc(-c3ccccc3)nc(Cc3ccc(Cl)cc3)c2=O)cc1	Cruzain noTriton 25µM
Clc1ccc(Oc2ncnc3oc(-c4ccccc4)cc23)cc1	Cruzain noTriton 20µM
Cc1ccc2nc(-c3ccc(NC(=O)CSc4ccccc4)cc3)[nH]c2c1	Cruzain noTriton inconclusive, Cruzain Triton 10µM
O=S(=O)(c1ccc(F)cc1)n1ccc(-c2cccc(OCc3c(F)cccc3Cl)c2)n1	none
C=CCn1c(O)c(N=NC(=S)Nc2ccc(OC)c(Cl)c2)c2ccccc21	Cruzain noTriton 10µM
Fc1ccc(-c2ccc(CNCCSc3nnnn3-c3ccccc3)o2)cc1	none
Cc1oc(C)c2c(=O)cc(-c3ccc4c(c3)OCO4)cc(OC(=O)c3ccccc3Br)c12	Cruzain noTriton 16µM
O=C(c1ccc(Br)o1)N1CCN(Cc2ccc3c(c2)OCO3)CC1	none
CCOC(=O)c1c(NC(=O)Cn2cnc3scc(-c4ccc(C)cc4)c3c2=O)sc(C)c1C	Cruzain noTriton 4µM
Cc1ccc(C)c(NC(=O)C2CCCN2S(=O)(=O)c2ccc3c(c2)CCCC(=O)N3)c1 (centres undefined)	none
Cc1cc(C)cc(OCc2ccc(C(=O)O)o2)c1	none
CCN(CC)S(=O)(=O)c1ccc(N2CCOCC2)c(NS(=O)(=O)c2cc(C(C)(C)C)ccc2C)c1	Cruzain noTriton inconclusive
CCOC(=O)N1CCC(NC(=O)c2ccc3c(c2)N(Cc2ccc(Cl)cc2)C(=O)c2ccccc2S3(=O)=O)CC1	none
CSc1ccc(Cl)c(C(=O)OCC(=O)NCc2ccco2)c1	none
Cc1ccc(S(=O)(=O)N(CC(=O)Nc2ccc(Cl)c([N+](=O)[O-])c2)C2CCCCC2)cc1	Cruzain noTriton 12.6µM
COc1ccc([N+](=O)[O-])cc1NC(=O)CC(c1ccccc1)c1ccccc1	Cruzain noTriton 25.1µM
CCc1nc(Nc2ccc(F)c(Cl)c2)c2c3c(sc2n1)CCCC3	none
CCOC(=O)c1oc2ccccc2c1NC(=O)COc1cccc(OC)c1	none
O=C(O)c1cncc(C(=O)O)c1	none
CSCC[C@H](NC(=O)OCc1ccccc1)C(=O)O	none
O=c1c2ccccc2nc(SCc2cc([N+](=O)[O-])cc3c2OCOC3)n1-c1ccccc1	Cruzain noTriton 13µM
O=[N+]([O-])c1cccc(-c2ccc(C(=S)N3CCN(c4ccc(F)cc4)CC3)o2)c1	Cruzain noTriton 25.1µM
Cc1cc(Nc2cccc(C(F)(F)F)c2)nc2ccc(NC(=O)c3ccc(N(C)C)cc3)cc12	Cruzain noTriton inconclusive
CCCNC(=O)CCc1nnc2ccc(N3CCN(c4cccc(OC)c4)CC3)nn12	none
O=C(/C=C/c1ccccc1)Nc1ncn[nH]1	none
Cc1nc(NCc2ccccc2)c2nc(-c3ccccc3)n(CCN(C)C)c2n1	none
N#C/C(=C\C=C\c1ccccc1)c1nc(-c2ccc3c(c2)OCO3)cs1	Cruzain noTriton 25µM
Cc1oc2c(C)c3oc(=O)c(CCC(=O)N4CCCCC4)c(C)c3cc2c1C	none
CN(C)c1ncc2ncc(=O)n(Cc3cccs3)c2n1	none

Screening data as filed in PubChem.
